# According to PubChem BioAssay (NCI):
# Compounds without any hit were thinned out: in the full panel of roughly 79,000, 15% have a hit. A number with no mark means an inactive call. Calls of active or inactive are those of the source. Rule as the data show it: active = growth inhibition above about 70%; inactive = the rest.
# Assays:
# [1] = NCI Yeast Anticancer Drug Screen. Data for the rad52 strain (AID 147);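 also: 0% = growth of vehicle-treated control cultures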; settings: S. cerevisiae rad52 mutant growth inhibition, stronger effect = higher value
# Summary of the method: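 Inhibition of yeast growth, referenced to vehicle controls, was the measured output for a strain with defective DNA damage repair.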
# [2] = NCI Yeast Anticancer Drug Screen. Data for the wt1 strain (AID 149);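 also: 0% = growth of vehicle-treated wt1 cultures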; settings: S. cerevisiae wt1 strain (SPY 50644) growth inhibition, stronger effect = higher value
# Summary of the method: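 Yeast wt1 strain exposed to compounds; growth inhibition measured relative to vehicle-treated controls.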
# [3] = NCI Yeast Anticancer Drug Screen. Data for the rad50EPP+ strain (AID 151);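 also: 0% = growth of vehicle-treated control cultures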; settings: S. cerevisiae rad50 mutant strain, stronger effect = higher value
# Summary of the method: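 Genetically defined yeast (rad50EPP+, DNA damage repair alteration) is grown with compound, and inhibition of growth is expressed relative to vehicle-treated controls.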
# [4] = NCI Yeast Anticancer Drug Screen. Data for the mgt1 strain (AID 153); settings: S. cerevisiae mgt1 mutant growth inhibition, stronger effect = higher value
# Summary of the method: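 In the mgt1 strain, test compounds were added and growth inhibition was determined relative to vehicle-treated controls.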
# [5] = NCI Yeast Anticancer Drug Screen. Data for the rad50 strain (AID 155);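 also: 0% = growth of vehicle-only cultures of the same strain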; settings: S. cerevisiae rad50 strain growth inhibition, stronger effect = higher value
# Summary of the method: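 Yeast carrying a defined DNA repair defect were exposed to test compounds, and growth was compared with vehicle-treated controls to give percent inhibition.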
# [6] = NCI Yeast Anticancer Drug Screen. Data for the mec2-1 strain (AID 157); settings: S. cerevisiae mec2-1 strain, stronger effect = higher value
# Summary of the method: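 Each compound was tested on mec2-1 yeast, a strain altered in DNA damage repair or cell cycle control. Growth inhibition is reported relative to vehicle.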
# [7] = NCI Yeast Anticancer Drug Screen. Data for the rad14 strain (AID 159);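 also: 0% = growth of vehicle-treated control cultures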; settings: S. cerevisiae rad14 strain growth inhibition, stronger effect = higher value
# Summary of the method: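 Yeast cells carrying a defined DNA-repair defect were exposed to compounds, and growth inhibition was calculated relative to vehicle-treated control cultures.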
# [8] = NCI Yeast Anticancer Drug Screen. Data for the sgs1 mgt1 strain (AID 161);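 also: 0% = growth of cultures given vehicle only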; settings: S. cerevisiae sgs1 mgt1 strain, stronger effect = higher value
# Summary of the method: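 Inhibition of yeast growth, normalised to vehicle-treated controls, is reported for a strain bearing genetic alterations in DNA damage repair.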
# [9] = NCI Yeast Anticancer Drug Screen. Data for the CLN2oe strain (AID 163);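 also: 0% = growth of vehicle-only control cultures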; settings: S. cerevisiae CLN2oe strain, stronger effect = higher value
# Summary of the method: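 First, the altered yeast strain was treated with each compound; second, its growth was measured; finally, inhibition was derived by comparison with vehicle controls.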
# [10] = NCI Yeast Anticancer Drug Screen. Data for the cln2 rad14 strain (AID 165);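 also: 0% = growth equal to vehicle treated cultures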; settings: S. cerevisiae cln2 rad14 strain, stronger effect = higher value
# Summary of the method: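 Test compounds were added to cln2 rad14 yeast cultures; inhibition of growth was then determined by comparison with vehicle treatment.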
# [11] = NCI Yeast Anticancer Drug Screen. Data for the bub3 strain (AID 167); settings: S. cerevisiae bub3 mutant strain, stronger effect = higher value
# Summary of the method: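 Compounds were applied to a genetically altered yeast strain carrying a cell-cycle control defect. Growth inhibition was scored against vehicle-treated controls.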
# [12] = NCI Yeast Anticancer Drug Screen. Data for the wt2 strain (AID 169);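 also: 0% = growth of vehicle-treated yeast cultures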; settings: S. cerevisiae wt2 strain growth inhibition, stronger effect = higher value
# Summary of the method: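 The panel's yeast strains carry defined changes in DNA repair or cell cycle genes. Each strain is grown with compound, and growth loss is scored relative to vehicle.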
# [13] = NCI Yeast Anticancer Drug Screen. Data for the mlh1 strain (AID 171);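 also: 0% = growth of vehicle-treated control cultures of the same strain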; settings: S. cerevisiae mlh1 strain growth inhibition, stronger effect = higher value
# Summary of the method: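 Inhibition values reflect reduced yeast growth in the presence of compound, referenced to vehicle controls, using a strain chosen for its alteration in DNA repair or cell cycle control.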
# [14] = NCI Yeast Anticancer Drug Screen. Data for the sgs1 strain (AID 173);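 also: 0% = growth of vehicle-only control cultures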; settings: S. cerevisiae sgs1 mutant, stronger effect = higher value
# Summary of the method: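 Vehicle-treated cultures served as reference for growth inhibition of a yeast strain altered in DNA damage repair or cell cycle control after compound exposure.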
# [15] = NCI Yeast Anticancer Drug Screen. Data for the mlh1 rad18 strain (AID 175); settings: S. cerevisiae mlh1 rad18 strain growth inhibition, stronger effect = higher value
# Summary of the method: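 Inhibition values reflect reduced growth of mutant yeast versus vehicle-treated controls following compound exposure; the mutations affect DNA damage repair.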
# [16] = NCI Yeast Anticancer Drug Screen. Data for the rad18 strain (AID 177); settings: S. cerevisiae rad18 mutant growth inhibition, stronger effect = higher value
# Summary of the method: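 Steps: expose repair-mutant yeast to compound; measure growth; express as inhibition relative to vehicle control.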
# [17] = at 5.0 µM (retest, dose inferred, filed as 0.5)
# [18] = at 50.0 µM (retest, dose inferred, filed as 5.0)
compound,measurement,setting,value
CCC(=O)c1cccc2ccccc12,growth inhibition,[1]; at 1.2 µM,1%
same,growth inhibition,[1]; at 3.7 µM,2%
same,growth inhibition,[1]; at 11.0 µM,1%
same,growth inhibition,[1]; at 33.0 µM,2%
same,growth inhibition,[1]; at 100.0 µM,-1%
same,growth inhibition,[2]; at 1.2 µM,0%
same,growth inhibition,[2]; at 3.7 µM,1%
same,growth inhibition,[2]; at 11.0 µM,3%
same,growth inhibition,[2]; at 33.0 µM,0%
same,growth inhibition,[2]; at 100.0 µM,-4%
same,growth inhibition,[3]; at 1.2 µM,6%
same,growth inhibition,[3]; at 3.7 µM,11%
same,growth inhibition,[3]; at 11.0 µM,27%
same,growth inhibition,[3]; at 33.0 µM,48%
same,growth inhibition,[3]; at 100.0 µM,86% (active)
same,growth inhibition,[4]; at 1.2 µM,1%
same,growth inhibition,[4]; at 3.7 µM,-1%
same,growth inhibition,[4]; at 11.0 µM,0%
same,growth inhibition,[4]; at 33.0 µM,15%
same,growth inhibition,[4]; at 100.0 µM,3%
same,growth inhibition,[5]; at 1.2 µM,0%
same,growth inhibition,[5]; at 3.7 µM,-1%
same,growth inhibition,[5]; [17],-14%
same,growth inhibition,[5]; at 11.0 µM,1%
same,growth inhibition,[5]; at 33.0 µM,0%
same,growth inhibition,[5]; [18],2%
same,growth inhibition,[5]; at 50.0 µM,14.7%
same,growth inhibition,[5]; at 100.0 µM,-3%
same,growth inhibition,[6]; at 1.2 µM,-2%
same,growth inhibition,[6]; at 3.7 µM,0%
same,growth inhibition,[6]; [17],5%
same,growth inhibition,[6]; at 11.0 µM,-2%
same,growth inhibition,[6]; at 33.0 µM,-1%
same,growth inhibition,[6]; [18],4%
same,growth inhibition,[6]; at 50.0 µM,19.2%
same,growth inhibition,[6]; at 100.0 µM,-1%
same,growth inhibition,[7]; at 1.2 µM,-1%
same,growth inhibition,[7]; at 3.7 µM,-2%
same,growth inhibition,[7]; at 11.0 µM,-1%
same,growth inhibition,[7]; at 33.0 µM,-1%
same,growth inhibition,[7]; at 100.0 µM,4%
same,growth inhibition,[8]; [17],-4%
same,growth inhibition,[8]; [18],52%
same,growth inhibition,[8]; at 50.0 µM,20%
same,growth inhibition,[9]; at 1.2 µM,-7%
same,growth inhibition,[9]; at 3.7 µM,2%
same,growth inhibition,[9]; at 11.0 µM,-6%
same,growth inhibition,[9]; at 33.0 µM,-13%
same,growth inhibition,[9]; at 100.0 µM,-11%
same,growth inhibition,[10]; [17],12%
same,growth inhibition,[10]; [18],18%
same,growth inhibition,[10]; at 50.0 µM,46.5%
same,growth inhibition,[11]; at 1.2 µM,-6%
same,growth inhibition,[11]; at 3.7 µM,-6%
same,growth inhibition,[11]; [17],11%
same,growth inhibition,[11]; at 11.0 µM,-6%
same,growth inhibition,[11]; at 33.0 µM,-8%
same,growth inhibition,[11]; [18],23%
same,growth inhibition,[11]; at 50.0 µM,-4.8%
same,growth inhibition,[11]; at 100.0 µM,4%
same,growth inhibition,[12]; at 1.2 µM,1%
same,growth inhibition,[12]; at 3.7 µM,2%
same,growth inhibition,[12]; at 11.0 µM,3%
same,growth inhibition,[12]; at 33.0 µM,1%
same,growth inhibition,[12]; at 100.0 µM,1%
same,growth inhibition,[13]; at 1.2 µM,3%
same,growth inhibition,[13]; at 3.7 µM,2%
same,growth inhibition,[13]; at 11.0 µM,2%
same,growth inhibition,[13]; at 33.0 µM,1%
same,growth inhibition,[13]; at 100.0 µM,4%
same,growth inhibition,[14]; at 1.2 µM,1%
same,growth inhibition,[14]; at 3.7 µM,3%
same,growth inhibition,[14]; at 11.0 µM,4%
same,growth inhibition,[14]; at 33.0 µM,3%
same,growth inhibition,[14]; at 100.0 µM,14%
same,growth inhibition,[15]; [17],7%
same,growth inhibition,[15]; [18],28%
same,growth inhibition,[15]; at 50.0 µM,-14.7%
same,growth inhibition,[16]; at 1.2 µM,1%
same,growth inhibition,[16]; at 3.7 µM,-1%
same,growth inhibition,[16]; at 11.0 µM,-14%
same,growth inhibition,[16]; at 33.0 µM,0%
same,growth inhibition,[16]; at 100.0 µM,-2%
O=S(=O)(CCCl)c1ccccc1Cl,growth inhibition,[1]; at 1.2 µM,-5%
same,growth inhibition,[1]; at 3.7 µM,1%
same,growth inhibition,[1]; at 11.0 µM,42%
same,growth inhibition,[1]; at 33.0 µM,93% (active)
same,growth inhibition,[1]; at 100.0 µM,99% (active)
same,growth inhibition,[2]; at 1.2 µM,3%
same,growth inhibition,[2]; at 3.7 µM,23%
same,growth inhibition,[2]; at 11.0 µM,33%
same,growth inhibition,[2]; at 33.0 µM,94% (active)
same,growth inhibition,[2]; at 100.0 µM,98% (active)
same,growth inhibition,[3]; at 1.2 µM,-7%
same,growth inhibition,[3]; at 3.7 µM,15%
same,growth inhibition,[3]; at 11.0 µM,43%
same,growth inhibition,[3]; at 33.0 µM,79% (active)
same,growth inhibition,[3]; at 100.0 µM,84% (active)
same,growth inhibition,[4]; at 1.2 µM,1%
same,growth inhibition,[4]; at 3.7 µM,1%
same,growth inhibition,[4]; at 11.0 µM,41%
same,growth inhibition,[4]; at 33.0 µM,96% (active)
same,growth inhibition,[4]; at 100.0 µM,98% (active)
same,growth inhibition,[5]; at 1.2 µM,-8%
same,growth inhibition,[5]; at 3.7 µM,-12%
same,growth inhibition,[5]; [17],-119%
same,growth inhibition,[5]; at 11.0 µM,65%
same,growth inhibition,[5]; at 33.0 µM,94% (active)
same,growth inhibition,[5]; [18],79% (active)
same,growth inhibition,[5]; at 50.0 µM,94.2% (active)
same,growth inhibition,[5]; at 100.0 µM,98% (active)
same,growth inhibition,[6]; at 1.2 µM,2%
same,growth inhibition,[6]; at 3.7 µM,8%
same,growth inhibition,[6]; [17],-36%
same,growth inhibition,[6]; at 11.0 µM,19%
same,growth inhibition,[6]; at 33.0 µM,83% (active)
same,growth inhibition,[6]; [18],79% (active)
same,growth inhibition,[6]; at 50.0 µM,91.8% (active)
same,growth inhibition,[6]; at 100.0 µM,98% (active)
same,growth inhibition,[7]; at 1.2 µM,-2%
same,growth inhibition,[7]; at 3.7 µM,11%
same,growth inhibition,[7]; at 11.0 µM,45%
same,growth inhibition,[7]; at 33.0 µM,91% (active)
same,growth inhibition,[7]; at 100.0 µM,99% (active)
same,growth inhibition,[8]; [17],-42%
same,growth inhibition,[8]; [18],87% (active)
same,growth inhibition,[8]; at 50.0 µM,90.8% (active)
same,growth inhibition,[9]; at 1.2 µM,-5%
same,growth inhibition,[9]; at 3.7 µM,-2%
same,growth inhibition,[9]; at 11.0 µM,3%
same,growth inhibition,[9]; at 33.0 µM,68%
same,growth inhibition,[9]; at 100.0 µM,97% (active)
same,growth inhibition,[10]; [17],-42%
same,growth inhibition,[10]; [18],25%
same,growth inhibition,[10]; at 50.0 µM,84.3% (active)
same,growth inhibition,[11]; at 1.2 µM,-1%
same,growth inhibition,[11]; at 3.7 µM,6%
same,growth inhibition,[11]; [17],-59%
same,growth inhibition,[11]; at 11.0 µM,38%
same,growth inhibition,[11]; at 33.0 µM,94% (active)
same,growth inhibition,[11]; [18],80% (active)
same,growth inhibition,[11]; at 50.0 µM,90.7% (active)
same,growth inhibition,[11]; at 100.0 µM,98% (active)
same,growth inhibition,[12]; at 1.2 µM,8%
same,growth inhibition,[12]; at 3.7 µM,32%
same,growth inhibition,[12]; at 11.0 µM,64%
same,growth inhibition,[12]; at 33.0 µM,98% (active)
same,growth inhibition,[12]; at 100.0 µM,99% (active)
same,growth inhibition,[13]; at 1.2 µM,-10%
same,growth inhibition,[13]; at 3.7 µM,-1%
same,growth inhibition,[13]; at 11.0 µM,27%
same,growth inhibition,[13]; at 33.0 µM,90% (active)
same,growth inhibition,[13]; at 100.0 µM,97% (active)
same,growth inhibition,[14]; at 1.2 µM,-5%
same,growth inhibition,[14]; at 3.7 µM,0%
same,growth inhibition,[14]; at 11.0 µM,64%
same,growth inhibition,[14]; at 33.0 µM,95% (active)
same,growth inhibition,[14]; at 100.0 µM,99% (active)
same,growth inhibition,[15]; [17],-115%
same,growth inhibition,[15]; [18],81% (active)
same,growth inhibition,[15]; at 50.0 µM,90.2% (active)
same,growth inhibition,[16]; at 1.2 µM,-1%
same,growth inhibition,[16]; at 3.7 µM,13%
same,growth inhibition,[16]; at 11.0 µM,83% (active)
same,growth inhibition,[16]; at 33.0 µM,96% (active)
same,growth inhibition,[16]; at 100.0 µM,98% (active)
